Screens (PubChem)
M1 antag: blocks human M1 muscarinic receptor; CHO-K1 hM1, Fluo-8 calcium fluorescence, ACh EC80 antagonist; inhibition, % at 3 µM; 360,000 tested, 1.3% active;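 active = percent inhibition above its own plate's cutoff, namely the mean of that plate's compound wells plus 3 SD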;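 also: peak over basal fluorescence ratio during 140 s after agonist addition; 0% = ACh EC80 plus DMSO and 100% = DMSO alone without agonist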
Target sequence (P11229 whole entry, looked up): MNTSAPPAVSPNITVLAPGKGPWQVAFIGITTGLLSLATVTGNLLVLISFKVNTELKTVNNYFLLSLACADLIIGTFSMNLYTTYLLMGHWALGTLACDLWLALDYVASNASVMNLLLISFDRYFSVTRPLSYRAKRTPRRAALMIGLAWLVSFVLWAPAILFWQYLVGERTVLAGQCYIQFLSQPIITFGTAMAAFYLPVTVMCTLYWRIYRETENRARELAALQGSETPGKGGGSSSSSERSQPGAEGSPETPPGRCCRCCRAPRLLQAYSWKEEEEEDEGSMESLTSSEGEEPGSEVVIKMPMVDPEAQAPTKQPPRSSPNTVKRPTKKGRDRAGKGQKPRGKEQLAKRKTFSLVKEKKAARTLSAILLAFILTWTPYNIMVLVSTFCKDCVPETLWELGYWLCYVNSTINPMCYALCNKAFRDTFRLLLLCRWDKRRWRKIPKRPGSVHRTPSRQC
CHRM1 agonist: human M1 muscarinic receptor agonism; 360,000 tested, 0.33% active; AID 588814; P11229; activation, % at 3 µM; CHO-K1 hM1, Fluo-8 calcium fluorescence, agonist mode; 0% DMSO, 100% acetylcholine EC100;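 active = activation above the run's mean compound activation plus 3 SD, cut at about 16% in these data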;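 also: peak over basal fluorescence ratio within a 140 s kinetic read after compound addition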
CHO-K1 Ca ag: counter-screen for M1 agonists: effect in parental CHO-K1 cells. Fluo-8 calcium fluorescence; scaled to maximal ATP response, vehicle zero. activation, % at 3 µM. 360,000 tested, 0.48% active. AID 602248; in the data active = activation above about 15%;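 also: untransfected CHO-K1 host cells lacking M1 receptor as counterscreen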
CHO-K1 Ca PAM: M1 PAM counterscreen hit in parental CHO-K1 cells | ATP EC20, Fluo-8 calcium fluorescence; 0% at ATP EC20, 100% at ATP max | activation, % at 3 µM | 360,000 tested, 0.02% active | AID 602247;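 active = activation above the run cutoff, the mean activation of all test compounds plus 3 SD, cut at about 40% in these data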;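 also: peak over basal fluorescence ratio in a 140 s read after ATP addition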
CHO-K1 Ca antag: counter-screen for M1 antagonists: effect in parental CHO-K1 cells; ATP-induced calcium, Fluo-8 fluorescence; inhibition, % at 3 µM; 360,000 tested, 0.6% active;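 active = inhibition above a per-plate cutoff, the plate's mean sample inhibition plus 3 SD, cut at about 24% in these data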;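 also: 0% = DMSO plus EC80 ATP and 100% = DMSO alone without ATP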
CHRM1 PAM: positive allosteric modulators of human M1 muscarinic receptor; P11229; CHO-K1 hM1, Fluo-8 calcium fluorescence, ACh EC20; 0% = ACh EC20, 100% = maximal ACh; activation, % at 3 µM; 360,000 tested, 0.088% active; AID 588819; in the data active = activation above about 19%, passing the limit was not always enough
Numbers without * were called inactive. In the library only some 2.3% were active in any assay of this set; here they are far more common.

For O=S(=O)(c1cccc(Cn2nnc(-c3ccccc3)n2)c1)N1CCOCC1 the results were M1 antag 14, CHRM1 agonist 2, CHO-K1 Ca ag 16*, CHO-K1 Ca PAM -1, CHO-K1 Ca antag -5 and CHRM1 PAM -11.
Screening CCOC(=O)C1(C)CCCCCN1C(=O)c1ccc(OC)cc1 (centres undefined) returned M1 antag 10, CHRM1 agonist -3, CHO-K1 Ca ag 0, CHO-K1 Ca PAM -14, CHO-K1 Ca antag 25* and CHRM1 PAM -4.
`Cc1c(Cl)cccc1NC(=S)N1CCCN(Cc2ccccc2F)C1` gave M1 antag 12, CHRM1 agonist 3, CHO-K1 Ca ag 5, CHO-K1 Ca PAM 15, CHO-K1 Ca antag 6 and CHRM1 PAM -7.
`COC(=O)c1ccccc1NC(=O)CNc1ccc(F)c(S(=O)(=O)N2CCOCC2)c1` gave M1 antag -4, CHRM1 agonist 0, CHO-K1 Ca ag 1, CHO-K1 Ca PAM -3, CHO-K1 Ca antag 13 and CHRM1 PAM 6.
COc1ccccc1NC(=O)CSc1nnc(C2CCCCC2)o1 was read as M1 antag 11, CHRM1 agonist -2, CHO-K1 Ca ag 0, CHO-K1 Ca PAM -9, CHO-K1 Ca antag 24* and CHRM1 PAM 1.
NC(=O)c1ccc2c(=O)n3c(-c4cccs4)csc3nc2c1 was read as M1 antag -21, CHRM1 agonist -3, CHO-K1 Ca ag 0, CHO-K1 Ca PAM 10, CHO-K1 Ca antag -9 and CHRM1 PAM 11.
Screening FC(F)(F)c1cc(CCN2CCNC[C@@H]2CC2CCCCC2)cc(C(F)(F)F)c1 returned M1 antag 36*, CHRM1 agonist 12, CHO-K1 Ca ag 0, CHO-K1 Ca PAM 20, CHO-K1 Ca antag -16 and CHRM1 PAM -8.
For Cn1c(=O)n(CC(=O)OCc2ccccc2)c(=O)c2c1nc1n2CCCN1C1CCCCC1 the results were M1 antag -7, CHRM1 agonist -4, CHO-K1 Ca ag 0, CHO-K1 Ca PAM 6, CHO-K1 Ca antag -3 and CHRM1 PAM 0.
Cc1ccccc1-c1nn(-c2ccc(F)cc2F)cc1CNC1CC1 was read as M1 antag -5, CHRM1 agonist -13, CHO-K1 Ca ag 1, CHO-K1 Ca PAM 14, CHO-K1 Ca antag -3 and CHRM1 PAM 7.
Screening O=C(Nc1cccc([N+](=O)[O-])c1)NC1CCCCCCC1 returned M1 antag 26, CHRM1 agonist 2, CHO-K1 Ca ag 16*, CHO-K1 Ca PAM 15, CHO-K1 Ca antag 2 and CHRM1 PAM -15.
C[C@H](CO)N1C[C@H](C)[C@@H](CN(C)S(=O)(=O)c2ccccc2)Oc2ccc(NC(=O)C3CCCCC3)cc2C1=O was read as M1 antag 7, CHRM1 agonist -11, CHO-K1 Ca ag 0, CHO-K1 Ca PAM 5, CHO-K1 Ca antag -6 and CHRM1 PAM -8.
`CN1CCC(OC(c2ccccc2)c2ccc(Cl)cc2)C1` (centres undefined) gave M1 antag 100*, CHRM1 agonist -1, CHO-K1 Ca ag 6, CHO-K1 Ca PAM 15, CHO-K1 Ca antag -12 and CHRM1 PAM -31.
`CN(C)S(=O)(=O)c1cc(NC(=O)c2ccc(-n3ccnc3)c([N+](=O)[O-])c2)ccc1Cl` gave M1 antag 26*, CHRM1 agonist -8, CHO-K1 Ca ag 5, CHO-K1 Ca PAM -12, CHO-K1 Ca antag 21 and CHRM1 PAM -18.
Screening Cc1cccc(C)c1-n1nnnc1C(c1cccc2ccccc12)N1CCN(C/C=C/c2ccccc2)CC1 (centres undefined) returned M1 antag -8, CHRM1 agonist -3, CHO-K1 Ca ag 0, CHO-K1 Ca PAM 2, CHO-K1 Ca antag -18 and CHRM1 PAM -8.
`COc1ccc(-n2cc(C(=O)O)c(=O)cc2C)cc1` gave M1 antag -2, CHRM1 agonist -3, CHO-K1 Ca ag 0, CHO-K1 Ca PAM 9, CHO-K1 Ca antag 1 and CHRM1 PAM -2.
`N#Cc1c(-c2cccs2)cc(-c2cccs2)[nH]c1=O` gave M1 antag -15, CHRM1 agonist -3, CHO-K1 Ca ag 2, CHO-K1 Ca PAM 40*, CHO-K1 Ca antag -47 and CHRM1 PAM 10.
COc1cccc(/C(C#N)=C/c2c(-c3ccc(Cl)cc3)nc3c(C)cccn23)c1 was read as M1 antag 48*, CHRM1 agonist -5, CHO-K1 Ca ag 0, CHO-K1 Ca PAM 10, CHO-K1 Ca antag -13 and CHRM1 PAM -22.
For COc1cccc(-c2nc(CS(=O)(=O)CC(=O)NCc3ccccc3)c(C)o2)c1 the results were M1 antag -6, CHRM1 agonist -2, CHO-K1 Ca ag 1, CHO-K1 Ca PAM 16, CHO-K1 Ca antag 3 and CHRM1 PAM 3.
For CN1CCN(C(=O)/C(=C/c2ccccc2)c2ccccc2)CC1 the results were M1 antag 98*, CHRM1 agonist -7, CHO-K1 Ca ag 9, CHO-K1 Ca PAM 25, CHO-K1 Ca antag -5 and CHRM1 PAM -21.
Screening COc1cc(/C=C/C(=O)O)cc(S(=O)(=O)NC2CC2)c1OC returned M1 antag -5, CHRM1 agonist -3, CHO-K1 Ca ag 0, CHO-K1 Ca PAM 11, CHO-K1 Ca antag -1 and CHRM1 PAM 7.
O=C(C(=O)N1CCOCC1)c1cn(CCOc2ccccc2)c2ccccc12 was read as M1 antag -1, CHRM1 agonist -7, CHO-K1 Ca ag 5, CHO-K1 Ca PAM 5, CHO-K1 Ca antag -5 and CHRM1 PAM 3.
Screening CCOc1ccc(NC(=O)COc2ccc(C(=O)NCc3cccnc3)cc2OC)cc1 returned M1 antag -18, CHRM1 agonist -1, CHO-K1 Ca ag 0, CHO-K1 Ca PAM -22, CHO-K1 Ca antag 18 and CHRM1 PAM 5.
For COc1ccc(C(C(=O)NC(C)(C)C)N(CCC(C)C)C(=O)CCC(=O)Nc2cc(C)on2)cc1 (centres undefined) the results were M1 antag -26, CHRM1 agonist -2, CHO-K1 Ca ag -1, CHO-K1 Ca PAM 8, CHO-K1 Ca antag -6 and CHRM1 PAM 30*.
For CCOc1ccc(C(C(=O)NCC2CCCO2)N(C(=O)c2snc(C(N)=O)c2N)c2ccccc2F)cc1 (centres undefined) the results were M1 antag 18, CHRM1 agonist 5, CHO-K1 Ca ag 2, CHO-K1 Ca PAM 5, CHO-K1 Ca antag 40* and CHRM1 PAM -6.
`CSCCC(NC(=O)c1ccccc1Cl)C(=O)NCC1COc2ccccc2O1` (centres undefined) gave M1 antag 31*, CHRM1 agonist -2, CHO-K1 Ca ag 0, CHO-K1 Ca PAM -31, CHO-K1 Ca antag 16 and CHRM1 PAM -13.
For CCCCn1c(N)c(N(CCC(C)C)C(=O)c2cc(S(=O)(=O)N3CCOCC3)ccc2F)c(=O)[nH]c1=O the results were M1 antag -31, CHRM1 agonist 2, CHO-K1 Ca ag 0, CHO-K1 Ca PAM 6, CHO-K1 Ca antag -2 and CHRM1 PAM 21*.
CC(CCc1ccccc1)NC(=O)c1cccs1 (centres undefined) was read as M1 antag -38, CHRM1 agonist 11, CHO-K1 Ca ag 0, CHO-K1 Ca PAM -18, CHO-K1 Ca antag 29* and CHRM1 PAM 23.
